Records with an inconclusive call do not appear. The source holds several records for some structures; these can differ, active in one and inactive in another. Active and inactive are the calls of the source. Calls come from the whole dose curve; as a rule, active = well fitted curve in the direction sought with a large enough effect; inconclusive = small, poorly fitted or top-dose-only effect, or another doubt; inactive = no such curve, though single readings can be large; an effect the other way counts as inactive or inconclusive.
Assays:
[1] = Quantitative high throughput screen for delayed death inhibitors of the malarial parasite plastid, 48 hour incubation (AID 488752); conditions: Plasmodium falciparum growth; series mostly up to 28.7 µM; note: nearly all actives have a fitted effect of over 65% in size; note: potency is the fitted concentration of half-maximal effect
In short: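 Erythrocytes infected with P. falciparum carrying an integrated firefly luciferase reporter (2% hematocrit, 0.1% parasitemia final) were exposed to compounds in RPMI 1640/0.5% Albumax for 48 h at 37 C, 5% CO2. Growth inhibition was scored as reduced luminescence.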

[2] = biological target: Thioredoxin reductase 1, cytoplasmic (Rattus norvegicus) (UniProt O89049); test: qHTS Assay for Substrates of Mammalian Selenoprotein Thioredoxin Reductase 1 (TrxR1) (AID 488772); conditions: purified TrxR1, NADPH consumption substrate assay; series mostly up to 57.1 µM;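 note: NADPH fluorescence in the first read after selenite addition and not the 8 min delta; a drop in NADPH fluorescence below the no-compound background marks a TrxR1 substrate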
In short: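 Quantitative HTS in Tris-HCl buffer at pH 7.5 with EDTA and Tween-20, using rat TrxR1, 400 uM NADPH and 400 uM selenite (final). A fall in initial NADPH fluorescence relative to background marked substrate behaviour.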

[3] = biological target: Thioredoxin reductase 1, cytoplasmic (Rattus norvegicus) (UniProt O89049); test: qHTS Assay for Inhibitors of Mammalian Selenoprotein Thioredoxin Reductase 1 (TrxR1) (AID 488773); conditions: purified TrxR1 enzyme activity; Potency: inhibition; series mostly up to 57.1 µM; note: nearly all actives have a fitted effect of over 40% in size; note: potency is the fitted concentration of half-maximal effect
In short: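 Steps: enzyme (90 nM) plus NADPH (400 uM final), 5 min at ~22 deg C; compound added, 15 min; selenite (400 uM final) added; fluorescence followed for 8 min. Concentration-response curves derived from the normalized delta values.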

[4] = biological target: Flap endonuclease 1 (Homo sapiens) (UniProt P39748); test: qHTS Validation Assay for the Inhibitors of Human Flap endonuclease 1 (FEN1) (AID 488816); conditions: FEN1 nuclease activity, fluorogenic DNA substrate; series mostly up to 57.1 µM; note: potency is the fitted concentration of half-maximal effect
In short: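 FEN1, dispensed as a 10 nM reagent, was preincubated with pin-transferred compounds for 15 min at room temperature before substrate was added (50 nM final). Plates were read at 0 and 15 min, and a four-parameter Hill equation was fitted to the concentration-response data.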

[5] = biological target: M-phase phosphoprotein 8 (Homo sapiens) (UniProt Q99549); test: qHTS Validation Assay for Inhibitors for MPP8 Chromodomain Interactions with Methylated Histone Tails (AID 488949); conditions: AlphaScreen MPP8 binding to H3K9me3 peptide; series mostly up to 57.1 µM; note: nearly all actives have a fitted effect of over 55% in size; note: potency is the fitted concentration of half-maximal effect
In short: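 Disruption of the preformed MPP8–trimethyl-H3K9 peptide complex (both 50 nM, 30 min, RT) is measured after 30 min compound exposure, using AlphaScreen proximity beads; aurintricarboxylic acid titration serves as plate control.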

[6] = biological target: Chromobox protein homolog 1 (Homo sapiens) (UniProt P83916); test: qHTS Validation Assay for Inhibitors of HP1-beta Chromodomain Interactions with Methylated Histone Tails (AID 488953); conditions: HP1-beta chromodomain / methylated histone peptide binding assay; series mostly up to 114 µM; note: nearly all actives have a fitted effect of over 50% in size; note: potency is the fitted concentration of half-maximal effect
In short: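 HP1-beta (50 nM) was preincubated 30 min at room temperature with biotinylated H3(1-18)K9me3 peptide (50 nM) in PBS pH 7.4, 0.01% Tween-20, then with compounds 30 min. AlphaScreen signal was read after streptavidin donor/nickel chelate acceptor beads (10 ug/mL final).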

[7] = biological target: Methanococcus maripaludis chaperonin (MmCpn) (UniProt Q6LX38); test: High-Throughput Screening for Modulators of Cytosolic Chaperonin Activity: MmCpn Primary Screen (AID 488978); conditions: Purified MmCpn ATPase activity, ADP HTRF detection, 10 min; series mostly up to 76.9 µM;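 note: 50 nM MmCpn enzyme hydrolysing 30 µM ATP at 37 °C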
In short: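 Measures ATPase turnover of the M. maripaludis chaperonin (50 nM final) against 30 uM ATP over 10 min at 37C, with compound added 5 min beforehand at room temperature. ADP is quantified by HTRF immunodetection.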

[8] = biological target: Transient receptor potential cation channel subfamily V member 1 (Homo sapiens) (UniProt Q8NER1); test: HTS Assay for Compounds that Act as Enhancers of the Vanilloid Receptor 1 (AID 488979); conditions: TRPV1-expressing cells, enhancer of channel activity; series mostly up to 41.7 µM
In short: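 TRPV1-expressing cells loaded with Fluo-8 calcium dye; compounds added and calcium influx read kinetically for 3 min (agonist phase), then capsaicin at EC20 added and read 2 min more for enhancement. Fluorescence ex 480/em 520 nm.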

[9] = biological target: Thyrotropin receptor (Homo sapiens) (UniProt P16473); test: qHTS Assay for Antagonists of the Thyroid Stimulating Hormone Receptor (AID 488980); conditions: TSHR-expressing cells, cAMP antagonist read-out; series mostly up to 57.5 µM
In short: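 Cells expressing human TSHR (HEK293) are dispensed in HBSS/HEPES containing 70 uM RO 20-1724, compound is added, then TSH at EC80 (4 nM final). Antibody in lysis buffer follows, 30 minutes at room temperature before HTRF detection.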

[10] = biological target: D(1A) dopamine receptor (Homo sapiens) (UniProt P21728); test: HTS Assay for Allosteric Agonists of the Human D1 Dopamine Receptor: Primary Screen for Agonists (AID 488981); conditions: Inducible HEK293 T-REx D1 cells, calcium-flux fluorescence, 180 s kinetic; series mostly up to 41.8 µM; note: potency is the fitted concentration of half-maximal effect
In short: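 Tetracycline-induced HEK293 T-REx cells force-coupled to calcium signalling were incubated overnight at 30 C and dye-loaded at room temperature. Calcium flux over 180 s after compound addition flagged agonists; a further 180 s read after EC20 dopamine flagged potentiators.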

Measured: Potency

Sequence of Thioredoxin reductase 1, cytoplasmic (Rattus norvegicus) (O89049 whole entry, looked up): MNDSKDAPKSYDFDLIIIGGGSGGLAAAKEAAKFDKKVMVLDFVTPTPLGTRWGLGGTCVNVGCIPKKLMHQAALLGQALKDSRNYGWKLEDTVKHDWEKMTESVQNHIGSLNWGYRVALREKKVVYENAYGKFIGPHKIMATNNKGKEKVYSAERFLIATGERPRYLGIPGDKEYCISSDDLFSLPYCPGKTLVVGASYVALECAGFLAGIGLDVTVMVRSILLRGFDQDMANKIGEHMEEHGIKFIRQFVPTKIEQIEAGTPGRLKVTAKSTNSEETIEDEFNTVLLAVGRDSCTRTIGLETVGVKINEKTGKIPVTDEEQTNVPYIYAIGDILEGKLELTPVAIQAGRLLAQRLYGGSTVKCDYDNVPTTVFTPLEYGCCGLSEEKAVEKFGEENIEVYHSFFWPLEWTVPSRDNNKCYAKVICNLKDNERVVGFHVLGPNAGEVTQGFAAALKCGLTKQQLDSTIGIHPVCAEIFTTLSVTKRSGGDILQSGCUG
Sequence of Thyrotropin receptor (Homo sapiens) (P16473 whole entry, looked up): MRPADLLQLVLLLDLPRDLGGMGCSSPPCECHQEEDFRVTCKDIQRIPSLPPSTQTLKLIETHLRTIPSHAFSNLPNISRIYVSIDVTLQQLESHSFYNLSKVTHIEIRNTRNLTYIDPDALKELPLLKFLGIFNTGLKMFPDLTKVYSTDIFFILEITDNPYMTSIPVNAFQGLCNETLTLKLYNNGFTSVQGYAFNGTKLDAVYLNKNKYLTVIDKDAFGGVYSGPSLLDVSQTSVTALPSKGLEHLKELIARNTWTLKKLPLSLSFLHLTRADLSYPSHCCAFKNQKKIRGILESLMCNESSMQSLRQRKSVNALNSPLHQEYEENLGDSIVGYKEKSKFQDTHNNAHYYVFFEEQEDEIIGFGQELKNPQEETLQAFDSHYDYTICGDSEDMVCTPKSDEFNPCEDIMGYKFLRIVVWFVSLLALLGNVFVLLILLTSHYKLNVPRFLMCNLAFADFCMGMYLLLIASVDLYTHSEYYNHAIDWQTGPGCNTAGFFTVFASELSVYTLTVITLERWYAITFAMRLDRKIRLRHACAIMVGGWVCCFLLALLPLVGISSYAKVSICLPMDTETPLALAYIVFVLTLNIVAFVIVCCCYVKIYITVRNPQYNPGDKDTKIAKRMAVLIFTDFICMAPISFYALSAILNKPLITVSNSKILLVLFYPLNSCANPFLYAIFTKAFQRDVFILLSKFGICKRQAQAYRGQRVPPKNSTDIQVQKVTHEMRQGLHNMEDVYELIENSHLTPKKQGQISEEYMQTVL
Sequence of M-phase phosphoprotein 8 (Homo sapiens) (Q99549 whole entry, looked up): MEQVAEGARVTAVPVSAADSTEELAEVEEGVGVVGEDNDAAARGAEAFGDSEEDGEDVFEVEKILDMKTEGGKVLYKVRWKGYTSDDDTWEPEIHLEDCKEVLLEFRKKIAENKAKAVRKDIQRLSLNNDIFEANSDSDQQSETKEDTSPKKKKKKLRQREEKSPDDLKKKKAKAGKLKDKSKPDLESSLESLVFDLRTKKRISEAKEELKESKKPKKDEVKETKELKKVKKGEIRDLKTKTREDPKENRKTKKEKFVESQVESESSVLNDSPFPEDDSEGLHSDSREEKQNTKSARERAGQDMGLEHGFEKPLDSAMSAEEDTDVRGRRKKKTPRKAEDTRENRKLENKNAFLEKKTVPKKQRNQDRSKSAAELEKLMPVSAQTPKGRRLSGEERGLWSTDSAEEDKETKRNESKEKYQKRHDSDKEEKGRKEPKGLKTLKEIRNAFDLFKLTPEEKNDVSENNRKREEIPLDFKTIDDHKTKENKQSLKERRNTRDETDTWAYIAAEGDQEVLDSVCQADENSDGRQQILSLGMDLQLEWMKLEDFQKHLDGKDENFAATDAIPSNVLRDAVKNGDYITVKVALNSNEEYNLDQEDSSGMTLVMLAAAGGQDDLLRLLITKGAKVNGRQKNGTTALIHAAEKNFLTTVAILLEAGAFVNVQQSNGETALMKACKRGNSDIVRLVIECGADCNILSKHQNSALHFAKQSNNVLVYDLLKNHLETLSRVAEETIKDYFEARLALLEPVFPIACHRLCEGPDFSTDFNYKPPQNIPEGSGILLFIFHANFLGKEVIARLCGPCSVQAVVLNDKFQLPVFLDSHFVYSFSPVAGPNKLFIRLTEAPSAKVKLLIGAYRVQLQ
Sequence of Transient receptor potential cation channel subfamily V member 1 (Homo sapiens) (Q8NER1 whole entry, looked up): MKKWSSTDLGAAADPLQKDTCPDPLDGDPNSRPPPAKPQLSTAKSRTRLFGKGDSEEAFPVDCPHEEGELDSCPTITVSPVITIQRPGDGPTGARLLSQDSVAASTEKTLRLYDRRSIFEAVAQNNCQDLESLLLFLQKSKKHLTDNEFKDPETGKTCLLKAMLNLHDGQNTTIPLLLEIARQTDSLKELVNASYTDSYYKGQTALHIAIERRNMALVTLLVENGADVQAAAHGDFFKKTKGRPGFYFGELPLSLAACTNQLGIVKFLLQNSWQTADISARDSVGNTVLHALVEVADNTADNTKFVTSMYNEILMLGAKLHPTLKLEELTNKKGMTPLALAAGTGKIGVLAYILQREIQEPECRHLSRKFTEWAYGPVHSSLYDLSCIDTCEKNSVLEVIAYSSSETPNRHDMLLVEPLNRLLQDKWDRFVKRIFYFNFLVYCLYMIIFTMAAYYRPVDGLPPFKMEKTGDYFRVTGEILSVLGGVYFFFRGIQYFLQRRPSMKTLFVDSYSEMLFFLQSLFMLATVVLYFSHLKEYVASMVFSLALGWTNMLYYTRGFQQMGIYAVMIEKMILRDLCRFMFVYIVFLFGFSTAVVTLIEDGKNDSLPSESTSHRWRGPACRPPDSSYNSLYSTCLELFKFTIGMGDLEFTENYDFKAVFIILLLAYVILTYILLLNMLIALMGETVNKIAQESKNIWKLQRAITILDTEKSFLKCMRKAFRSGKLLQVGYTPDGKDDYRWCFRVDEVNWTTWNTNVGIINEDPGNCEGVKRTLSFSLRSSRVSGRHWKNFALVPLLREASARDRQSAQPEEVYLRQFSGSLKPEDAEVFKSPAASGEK
Sequence of Methanococcus maripaludis chaperonin (MmCpn) (Q6LX38 1-543): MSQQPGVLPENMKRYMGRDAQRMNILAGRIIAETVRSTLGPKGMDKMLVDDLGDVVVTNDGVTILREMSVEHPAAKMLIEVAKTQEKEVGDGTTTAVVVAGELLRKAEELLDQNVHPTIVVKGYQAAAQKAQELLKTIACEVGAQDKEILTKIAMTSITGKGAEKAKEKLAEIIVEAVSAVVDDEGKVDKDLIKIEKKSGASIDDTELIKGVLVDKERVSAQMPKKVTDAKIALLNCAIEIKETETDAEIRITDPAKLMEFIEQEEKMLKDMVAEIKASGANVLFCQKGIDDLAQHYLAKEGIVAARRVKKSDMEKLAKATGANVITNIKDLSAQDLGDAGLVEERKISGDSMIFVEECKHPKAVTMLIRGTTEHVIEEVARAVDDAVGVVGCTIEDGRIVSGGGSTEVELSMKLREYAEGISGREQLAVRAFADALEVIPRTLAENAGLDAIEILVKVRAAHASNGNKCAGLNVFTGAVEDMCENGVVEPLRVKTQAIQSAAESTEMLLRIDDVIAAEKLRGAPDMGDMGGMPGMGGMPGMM
Sequence of Chromobox protein homolog 1 (Homo sapiens) (P83916 whole entry, looked up): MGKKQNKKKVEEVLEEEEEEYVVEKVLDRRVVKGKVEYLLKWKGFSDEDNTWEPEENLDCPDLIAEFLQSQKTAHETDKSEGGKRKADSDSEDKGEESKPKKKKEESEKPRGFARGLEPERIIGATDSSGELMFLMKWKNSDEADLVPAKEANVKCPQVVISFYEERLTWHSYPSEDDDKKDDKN
Sequence of Flap endonuclease 1 (Homo sapiens) (P39748 whole entry, looked up): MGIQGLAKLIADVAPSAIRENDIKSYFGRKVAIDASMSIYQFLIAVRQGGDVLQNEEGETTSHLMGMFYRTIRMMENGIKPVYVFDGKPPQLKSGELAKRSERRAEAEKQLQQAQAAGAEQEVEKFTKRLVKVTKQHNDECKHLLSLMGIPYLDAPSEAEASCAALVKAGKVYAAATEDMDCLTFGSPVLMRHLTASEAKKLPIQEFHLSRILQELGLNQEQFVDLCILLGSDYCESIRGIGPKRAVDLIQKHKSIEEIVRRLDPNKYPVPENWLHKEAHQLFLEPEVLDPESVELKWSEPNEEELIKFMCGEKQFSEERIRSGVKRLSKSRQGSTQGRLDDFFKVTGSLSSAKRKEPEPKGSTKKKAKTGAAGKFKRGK
Sequence of D(1A) dopamine receptor (Homo sapiens) (P21728 whole entry, looked up): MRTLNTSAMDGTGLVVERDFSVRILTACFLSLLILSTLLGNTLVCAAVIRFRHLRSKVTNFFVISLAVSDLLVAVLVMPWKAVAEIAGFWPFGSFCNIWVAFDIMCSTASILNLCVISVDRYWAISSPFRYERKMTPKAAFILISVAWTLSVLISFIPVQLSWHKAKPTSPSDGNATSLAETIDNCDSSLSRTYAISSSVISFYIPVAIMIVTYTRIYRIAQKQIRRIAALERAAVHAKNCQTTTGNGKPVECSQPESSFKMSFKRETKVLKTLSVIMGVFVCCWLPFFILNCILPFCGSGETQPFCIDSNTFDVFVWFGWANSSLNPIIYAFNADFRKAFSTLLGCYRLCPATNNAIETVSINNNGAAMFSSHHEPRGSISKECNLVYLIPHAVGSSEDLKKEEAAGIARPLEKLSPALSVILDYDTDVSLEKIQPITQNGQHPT

CC1=NN=C(c2ccc(N)cc2)c2cc3c(cc2C1)OCO3
inactive: all assays above

O=C1CCCN1CC#CCN1CCCC1
inactive: all assays above

NC(CP(=O)(O)O)C(=O)O (centres undefined)
inactive: all assays above

NCc1cc(=O)[nH]o1
inactive: all assays above

O=C(O)Cc1cnc[nH]1
not listed: [6]
inactive: all other assays above

NCCc1c[nH]c2ccccc12
inactive: all assays above

CNCCc1c[nH]c2ccc(O)cc12
not listed: [6]
inactive: all other assays above

C#CCOC(=O)C1=CCCN(C)C1
inactive: all assays above

COc1cc(C(O)CN)ccc1O (centres undefined)
inactive: all assays above

CC(=O)[C@H]1CCC2C3CC[C@H]4C[C@H](O)CC[C@]4(C)C3CC[C@@]21C (some centres undefined)
inactive: all assays above

C=CCN1CC[C@]23CCCCC2[C@H]1Cc1ccc(O)cc13 (some centres undefined)
inactive: all assays above

O=C(O)CC[N+](=O)[O-]
not listed: [9]
inactive: all other assays above

CCCN1CCO[C@@H]2c3cc(O)ccc3OC[C@H]21
inactive: all assays above

CCCCc1ccc(C(=O)O)nc1
inactive: all assays above

CCCN(CCC)[C@@H]1CCc2ccc(O)cc2C1
inactive: all assays above

C[C@@H](N)Cc1cnc[nH]1
inactive: all assays above

NC(CCP(=O)(O)O)C(=O)O (centres undefined)
inactive: all assays above

Clc1cnc(Oc2ccc(Oc3ncc(Cl)cc3Cl)cc2)c(Cl)c1
inactive: all assays above

NC1CC1c1ccccc1 (centres undefined)
not listed: [7] | [10]
inactive: all other assays above

CS(=N)(=O)CC[C@H](N)C(=O)O (some centres undefined)
not listed: [6]
inactive: all other assays above

CC[C@@]1(O)C(=O)OCc2c1cc1n(c2=O)Cc2cc3ccccc3nc2-1
active: [1] 2330 nM
not listed: [6]
inactive: all other assays above

NC(=NCCC[C@H](N)C(=O)O)N[N+](=O)[O-]
inactive: all assays above

C[N+]1(C)C2CCC1CC(OC(=O)C(CO)c1ccccc1)C2 (centres undefined)
inactive: all assays above

Cn1cnc(CCN)c1
inactive: all assays above

NCCc1c[nH]c2ccc(O)cc12
inactive: all assays above

CC(C)Oc1cccnc1N(C)C1CCN(Cc2ccccc2)CC1
not listed: [6]
inactive: all other assays above

C[C@]12N[C@H](Cc3ccccc31)c1ccccc12
active: [6] 7.5 nM
inactive: all other assays above

O=C(O)[C@@H]1CCN1
inactive: all assays above

C[C@@H]1O[C@H](C[N+](C)(C)C)C[C@H]1O
inactive: all assays above

NC(N)=NOCCC(N)C(=O)O (centres undefined)
inactive: all assays above

CNCCc1ccc(O)c(O)c1
active: [3] 13400 nM | [4] 2990 nM | [10] 282 nM
not listed: [6]
inactive: all other assays above

Cc1nccc2c1[nH]c1ccccc12
not listed: [4]
inactive: all other assays above

C/C=C(/C)C(=O)O[C@H]1C(C)=C2[C@H]([C@@H]1OC(=O)CCCCCCC)[C@@](C)(OC(C)=O)C[C@H](OC(=O)CCC)[C@@]1(O)[C@H]2OC(=O)[C@@]1(C)O
inactive: [4] | [5] | [6] | [7]

COC(=O)[C@@H](N)CCCN=C(N)N[N+](=O)[O-]
not listed: [1] | [8] | [9]
inactive: all other assays above

NC1CCc2cc(O)c(O)cc2C1 (centres undefined)
inactive: [1] | [2] | [7] | [8] | [9]
active: [5] 79.4 µM | [10] 158 nM

Cc1nc(-c2ccc(-c3ccc(C(=O)N4CCc5cc6c(cc54)C4(CCN(C)CC4)CO6)cc3)c(C)c2)no1
active: [5] 11.2 µM
inactive: [8] | [9]

c1ccc2sc(C3(N4CCCCC4)CCCCC3)cc2c1
not listed: [1]
inactive: all other assays above

Clc1ccc(C(c2ccc(Cl)cc2)n2cc[n+](CC(OCc3ccc(Cl)cc3Cl)c3ccc(Cl)cc3Cl)c2)cc1 (centres undefined)
inactive: [4] | [8] | [9]
active: [6] 50100 nM
35.5 µM (active) and inactive: [5]

CCCN1CCC[C@H](c2cccc(O)c2)C1
not listed: [4] | [7]
inactive: all other assays above

Oc1ccc2c3c1O[C@H]1c4[nH]c5c(c4C[C@@]4(O)[C@@H](C2)N(CC2CC2)CC[C@]314)C[C@@]1(O)[C@H]2Cc3ccc(O)c4c3[C@@]1(CCN2CC1CC1)[C@H]5O4
not listed: [1] | [4] | [6]
inactive: all other assays above

c1ccc(CCCN2CCN(CCOC(c3ccccc3)c3ccccc3)CC2)cc1
active: [5] 39.8 µM | [6] 8.4 nM
not listed: [1]
inactive: all other assays above

CC(=O)NCCc1c[nH]c2ccccc12
not listed: [6]
inactive: all other assays above

CCn1cc(C(=O)O)c(=O)c2cc3c(cc21)OCO3
inactive: [2]
active: [6] 6.7 nM

CC[C@@H]1C(=O)OC[C@@H]1Cc1cncn1C
inactive: [1] | [5] | [8] | [9]

NC(=O)CN1CC(O)CC1=O (centres undefined)
not listed: [4]
inactive: all other assays above

CC[C@@H](C(N)=O)N1CCCC1=O
not listed: [1] | [8] | [9]
inactive: all other assays above

CN[C@@H](C)[C@H](O)c1ccccc1
inactive: [9]
active: [5] 3.55 µM

CN1C2CCC1CC(OC(=O)c1cc(Cl)cc(Cl)c1)C2 (centres undefined)
not listed: [2] | [10]
inactive: all other assays above

S=C(NC1CCCCC1)N1CCC(c2cnc[nH]2)CC1
not listed: [6] | [8]
inactive: all other assays above

Cc1c(C(=O)c2cccc3ccccc23)c2cccc3c2n1[C@H](CN1CCOCC1)CO3
active: [6] 6 nM
not listed: [1] | [7]
inactive: all other assays above

O=C(Cc1ccc(Cl)c(Cl)c1)N1CCCCC1CN1CCCC1 (centres undefined)
not listed: [1]
inactive: all other assays above

CC(C)NC(C)Cc1ccc(I)cc1 (centres undefined)
not listed: [1] | [8]
inactive: all other assays above

C[C@]12CCC3C(CC[C@H]4C[C@H](O)CC[C@]34C)C1CC[C@@H]2C(=O)CO (some centres undefined)
not listed: [1]
inactive: all other assays above

c1ccc(C2(c3ccccc3)CC2C2=NCCN2)cc1 (centres undefined)
not listed: [1] | [8] | [9]
inactive: all other assays above

C[N+]1(C)C2CC(OC(=O)[C@H](CO)c3ccccc3)CC1C1OC12 (some centres undefined)
7.5 nM (active) and inactive: [6]
inactive: [4] | [5]

O=C(N[C@H]1CN2CCC1CC2)c1ccc(Cl)cc1
not listed: [1] | [8] | [9]
inactive: all other assays above

CCCN(CCC)C1CCc2ccc(O)cc2C1 (centres undefined)
not listed: [1] | [2]
inactive: all other assays above

COc1ccc2c(c[n+](C)c3c4cc5c(cc4ccc23)OCO5)c1OC
not listed: [1] | [4] | [6]
inactive: all other assays above

CC(Cc1ccc(O)cc1)NCC(O)c1cc(O)cc(O)c1 (centres undefined)
not listed: [4]
inactive: all other assays above

CN[C@@H]1C[C@@H](c2ccc(Cl)c(Cl)c2)c2ccccc21
active: [10] 12600 nM
not listed: [1] | [4] | [8]
inactive: all other assays above

C[N+](C)(C)CC(=O)O
inactive: [1] | [4] | [5] | [8]

Source: PubChem BioAssay (NCATS)
